# Rows were chosen to be rich in hits. Some 3.3% of all compounds tested hit in one or more screens of this group.
# PfG6PD inh: PfG6PD enzyme inhibitors, primary screen, biochemical, fluorescence intensity, uHTS. glucose-6-phosphate dehydrogenase-6-phosphogluconolactonase (Plasmodium falciparum 3D7). PfGluPho enzyme, NADPH resazurin-diaphorase fluorescence. inhibition, % at 20 µM. actives 0.78% (n = 350,000);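 active = inhibition reaching at least a set limit at 20 µM in the primary screen, cut at about 59% in these data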;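 also: 0% = DMSO wells with substrate and 100% = DMSO wells lacking glucose-6-phosphate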
# UHRF1 MBD2 ctr: UHRF1 methylated DNA binding inhibitors, primary screen, counter-screen for MBD2 inhibitor project, biochemical, TR-FRET, human UHRF1, single concentration; E3 ubiquitin-protein ligase UHRF1 (Homo sapiens), Q96T88; inhibition, % at 4.4 µM; actives 0.75% (n = 370,000); UHRF1 binding to methylated oligo; in the data active = inhibition above about 21%;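 also: UHRF1 SRA domain binding a hemimethylated CpG hairpin DNA probe; 0% = median of test compound wells and 100% = reference inhibitor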
# PRMT1 FP inh: PRMT1 methyltransferase inhibitors, primary screen, biochemical, fluorescence polarization | recombinant PRMT1, activity-based probe fluorescence polarization | AID 652257, 2013 | inhibition, % at 2.79 µM | actives 1.3% (n = 370,000) | Protein arginine N-methyltransferase 1 (Homo sapiens), Q99873;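 active = inhibition above about 21% made by adding two undisclosed values, limit read from the data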
# Target sequence (Q99873 whole entry, looked up): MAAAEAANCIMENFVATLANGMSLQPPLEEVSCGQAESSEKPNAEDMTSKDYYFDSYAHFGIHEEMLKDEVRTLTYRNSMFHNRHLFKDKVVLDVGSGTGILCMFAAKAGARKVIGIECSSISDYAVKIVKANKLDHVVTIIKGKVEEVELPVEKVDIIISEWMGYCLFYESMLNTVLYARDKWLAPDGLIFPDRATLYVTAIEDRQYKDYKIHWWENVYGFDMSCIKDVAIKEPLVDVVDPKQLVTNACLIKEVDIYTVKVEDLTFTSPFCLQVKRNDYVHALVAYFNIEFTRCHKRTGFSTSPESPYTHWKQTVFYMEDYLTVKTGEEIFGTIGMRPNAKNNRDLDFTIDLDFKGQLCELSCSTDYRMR
# PfM18AAP inh: PfM18AAP inhibitors, malaria aminopeptidase, primary screen, biochemical, QFRET, recombinant enzyme; M18 aspartyl aminopeptidase (Plasmodium falciparum 3D7); H-Glu-NHMec fluorogenic cleavage; inhibition, % at 7.35 µM; actives 1.2% (n = 290,000); AID 1822, 2009;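 active = inhibition above the campaign mean inhibition over all tested compounds plus 3 SD, cut at about 28% in these data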;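 also: 0% = plate median of test compound wells and 100% = 2 mM ZnCl2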
# MBD2 DNA inh: inhibitors of MBD2 binding to methylated DNA, primary screen, biochemical, TR-FRET, DNA-binding domain, human. AID 686964, 2013. MBD2 binding to methylated oligonucleotide. inhibition, % at 4.4 µM. actives 0.31% (n = 370,000); in the data active = inhibition above about 13%
# Starred values were filed as active, the others as inactive; . = no result shown; ! = not active in a repeat.
SMILES,PfG6PD inh,UHRF1 MBD2 ctr,PRMT1 FP inh,PfM18AAP inh,MBD2 DNA inh
CC1CC(=O)N(c2ccc(C(C)C)cc2)C(=O)C1,-6,-3,-2,-2,-4
CN1OC[C@@H]2CN(C(=O)CCc3ccccc3)[C@H](c3ccccc3Br)C[C@@H]21,.,77*,-4,.,-4
CNC(=O)c1cccc2cccc(Sc3ccccc3C(=O)O)c12,-6,29*,0,5,-3
C=CCCC1CN(Cc2ccc(OC)cc2)S(=O)(=O)c2c(Oc3ccc(F)cc3OC)cccc2O1 (stereo not drawn),.,3,1,.,0
Cc1ccc2sc(NNC(=O)c3cc(-c4cccs4)nc4ccccc34)nc2c1C,.,-2,0,9,1
CCN(CC)C(=O)CC[C@H]1CC[C@]2(CCCN(Cc3cccs3)C2)O1,.,-3,-2,.,-4
O=C1C[C@@H]2c3c(cccc3CN1Cc1ccccc1F)C[C@@H](O)[C@H]2O,-4,-2,1,.,-2
O=[N+]([O-])c1ccccc1-c1ccc(CN2CCN(c3ccccc3)CC2)o1,23,0,23*,5,-2
COc1ccc(NC(=O)CN2CCN(c3ccccc3C)CC2)cc1,4,79*,1,-6,0
Cc1ccc(-n2c(C)n[nH]c2=S)cc1,23,1,0,30*,3
O=C1NC[C@H](CCCCN2C[C@H](Cc3ccc(O)cc3)N(CCc3ccc(O)cc3)C(=O)C2=O)N(Cc2ccccc2)C1=O,.,22*,4,.,12
N/C(=N\O)c1cn(Cc2ccccc2Cl)c2ccccc12,5,-2,-3,2,-1
CCc1ccc2nc(N(CCCN(C)C)C(=O)c3ccc(S(=O)(=O)N4CCCc5ccccc54)cc3)sc2c1,25,0,9,0,-3
COC(=O)[C@H](C(C)C)N1Cc2nnn(Cc3ccc(C)cc3)c2-c2cc(F)ccc2S1(=O)=O,.,-2,-2,.,-1
COc1cc(C=O)ccc1OCc1cn(CC(=O)c2ccc(O)cc2)nn1,0,18,4,.,7
COC(=O)[C@]12C[C@H](CC(=O)N3CCCCC3)C(=O)N(Cc3ccc(Cl)cc3Cl)C1=C[C@H](C1CCCC1)O[C@@H]2C,.,-1,-1,.,-1
CCOC(=O)N1CCN(C(=O)C[C@H]2C[C@@]3(C(=O)OC)C(=C[C@H](C(C)(C)C)O[C@@H]3C)N(Cc3cccc4ccccc34)C2=O)CC1,.,-2,-2,.,-3
O=C(O)c1ccc(N2C(=O)c3cccc4c(C(=O)O)ccc(c34)C2=O)cc1,6,24*,12,-15,6
O=C(CN1C(=O)/C(=C/c2cccc(Cl)c2)SC1=S)NC1C=CS(=O)(=O)C1 (stereo not drawn),-10,-4,13,30*,2
CCOc1ccccc1NC(=O)C1C2C=CC(O2)C1C(=O)O (stereo not drawn),-7,-1,23*,-15,0
Cc1[nH]c2ccc(-c3n[nH]c(=S)n3-c3ccccc3)cc2c1C,36,1,17,5,1
CCCc1nc2c(C)cc(Br)cn2c1Cc1ccccc1C(F)(F)F,.,22*,0,.,9
Oc1c(Br)cc2oc3c(c2c1CNCc1ccccc1)CCCC3,-20,-6,-2,31*,0
CCOC(=O)c1cccc(N2C(=O)Nc3ccccc3N2O)c1,-24,23*,-3,-6,3
O=C(CSc1nnnn1C1CCCC1)N1CCCc2ccccc21,2,29*,0,-13,10
SMILES,PfG6PD inh,UHRF1 MBD2 ctr,PRMT1 FP inh,PfM18AAP inh,MBD2 DNA inh
CN(C)S(=O)(=O)c1ccc(N2CCCC2)c(C(=O)N2CCN(S(=O)(=O)c3ccccc3F)CC2)c1,0,-1,0,.,-2
CCOC(=O)CC[C@@H]1CC[C@]2(CCCN(C(=O)C3CCCCC3)C2)O1,.,0,0,.,7
Cc1ccc(-c2csc(NC(=O)c3ccc(-c4ccccc4)cc3)n2)o1,60*,.,.,-16,.
O=C(/C=C/c1ccco1)NC(=S)Nc1ccc(N2CCCC2)cc1,35,8,25*,16,0
Cc1ccc2nc(-c3cccc(Cl)c3)c(Cc3ccccc3C(F)(F)F)n2c1,.,19,2,.,5
CCOc1ccc(NC(=O)CN(C)C(=O)c2csc3c2CCCC3)cc1OCC,-1,6,-4,.,-2
CCN1CCN(Cc2ccc(NC(=O)c3ccc(C)c(NC(=O)N4CCNC4=O)c3)cc2C(F)(F)F)CC1,21,23*!,3,0,11
COc1ccccc1N1CCN(C(=O)COc2cc(C)cc(C)c2)CC1,-15,28*,5,0,10
COC1=C(C)C(=O)C2=C(C1=O)C1C3CC4=C(C(=O)C(OC)=C(C)C4=O)C(CNC(=O)C(C)=O)N3C(C#N)C(C2)N1C (stereo not drawn),120*,-2,7,.,-14
Cn1c(=O)c2cc(S(=O)(=O)N3CCN(CCO)CC3)ccc2n(C)c1=O,.,-2,-5,.,-2
CCCN1CCN(CCCNC(=O)c2cc3c(=O)oc4ccc(C)cc4c3s2)CC1,5,-7,0,-2,0
CC1=C(C#N)C(=O)N(C2CCS(=O)(=O)C2)C(=O)/C1=C\c1ccc(C)o1 (stereo not drawn),.,.,.,30*,.
COc1ccccc1Cc1c(-c2ccc(Cl)cc2)nc2ccc(C)cn12,.,21*,2,.,5
C=CCn1c(Cc2cccs2)nnc1SCC(=O)Nc1ccc(OCc2ccccc2)cc1,.,-2,0,.,1
O=C(C[C@@H]1C/C=C\CCC(=O)O[C@H](c2ccccc2)CNC1=O)N[C@H](CO)Cc1ccccc1,6,-2,-1,.,0
O=C(CCC(=O)Nc1ccc(F)cc1)N/N=C/c1ccc(O)cc1O,-11,24*,-1,6,6
CCCc1nc2ccc(Cl)cn2c1Cc1ccccc1OC,.,18,0,.,5
O=S1(=O)CCOCCCN1Cc1cccc(C(F)(F)F)c1,-9,-2,1,0,-3
COc1ccc(C(=O)CC(c2ccccc2)C2C(=O)CCCC2=O)cc1 (stereo not drawn),-9,5,-2,31*,-2
COC(=O)C1C(c2ccc(OC)c(OC)c2)NC(c2ccc(OC)c(OC)c2)C(C(=O)OC)S1(=O)=O (stereo not drawn),-8,23*,-2,-8,8
CC(C)OC(=O)n1c(=S)oc2ccccc21,-6,0,-2,-1,-8
CSc1ccc(C=NNc2ccc(S(=O)(=O)Nc3ccccc3C(=O)O)cc2[N+](=O)[O-])cc1,-15,1,2,.,4
O=C(CCc1ccccc1)N[C@H]1[C@H](OCc2ccccc2)CCC[C@@]12C(=O)N(Cc1ccccc1)c1ccccc12,.,-1,0,.,2
CCC(NC(=O)c1ccccc1NC(=O)c1ccccc1)C(=O)OC (stereo not drawn),-5,13,-1,-6,4
COc1cccc(C(C[N+](=O)[O-])c2c(C)[nH]n(-c3ccccc3)c2=O)c1 (stereo not drawn),-11,-9,-1,39*,-8
O=C1C(Cl)=C(N2CCOCC2)C(=O)N1c1cccc(C(F)(F)F)c1,-13,-2,22*,19,3
